Measured values reported in PubChem BioAssay (Tox21).
Inconclusive results are not listed. Calls of active or inactive are those of the source. Unless noted, calls come from the whole dose curve; as a rule, active = well fitted curve in the direction sought with a large enough effect in the repeat runs; inconclusive = weak or mixed curves; inactive = no such curve, though single readings can be large; an effect the other way counts as inactive or inconclusive.

Key:
[1] = qHTS assay to identify small molecule antagonists of the androgen receptor (AR) signaling pathway using the MDA cell line in the presence of 0.5 nM R1881 - cell viability counter screen (AID 1259242); note: nearly all actives have a fitted effect of over 45% in size
Method in brief: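 MDA-kb2 cells (human breast carcinoma, stably carrying MMTV-luciferase reporter) were exposed to compounds with 0.5 nM R1881 (final) for 16 hr at 37C, 0% CO2; viability then read as live-cell protease fluorescence (CellTiter-Fluor, 30 min) in the same wells.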

[2] = qHTS assay to identify small molecule HDAC inhibitors (AID 1259364); note: top concentration of the series differs between compounds; nearly all actives have a fitted effect of over 45% in size
Method in brief: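 Wild-type HCT-116 cells were plated overnight, exposed to compounds for 2 h at 37 °C, then given HDAC-Glo class I/II luminogenic reagent for 30 min at room temperature before luminescence was read.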

[3] = qHTS assay to identify small molecule agonists of the sonic hedgehog signaling (Shh) pathway - cell viability counter screen (AID 1259366); note: nearly all actives have a fitted effect of over 50% in size; note: potency is the fitted concentration of half-maximal effect
Method in brief: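 In quantitative high-throughput format, 3T3 Gli1-Luc cells were exposed to compounds for 24hr and multiplexed for viability using CellTiter-Fluor, incubated 1hr at 37C before the fluorescence read.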

[4] = qHTS assay to identify small molecule antagonists of the sonic hedgehog signaling (Shh) pathway - cell viability counter screen (AID 1259367); note: nearly all actives have a fitted effect of over 55% in size; note: potency is the fitted concentration of half-maximal effect
Method in brief: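 NIH/3T3-derived Gli1-Luc reporter cells, 2,000/well, plated 4 hr before compound addition, then stimulated with conditioned medium for 24 hr at 37C. Viability measured in the same wells by CellTiter-Fluor fluorescence, reagent added at 23 hr for 1 hr.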

[5] = qHTS assay to identify small molecule agonists of the sonic hedgehog signaling (Shh) pathway (AID 1259368; calls by dose curve; note: series mostly up to about 92 µM; nearly all actives have a fitted effect of over 15% in size)
Method in brief: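 NIH/3T3-derived 3T3Gli1-Luc cells carrying a stably integrated Gli1 response element–firefly luciferase reporter were plated, left 4 hr at 37 C, then given compounds in DMSO for 24 hr. Luminescence was read 30 min after adding luciferase reagent.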

[6] = qHTS assay to identify small molecule antagonists of the sonic hedgehog signaling (Shh) pathway (AID 1259369; calls by dose curve; note: nearly all actives have a fitted effect of over 45% in size; note: potency is the fitted concentration of half-maximal effect)
Method in brief: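 NIH/3T3-derived 3T3Gli1-Luc cells with stably integrated Gli1-Luc reporter were preincubated 4hr at 37 C, then given compounds in DMSO plus Shh conditioned medium and incubated 24hr. Firefly luciferase luminescence read after 30min reagent at room temperature.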

[7] = qHTS assay to identify small molecule agonists of the androgen receptor (AR) signaling pathway in the presence of an antagonist - cell viability counter screen (AID 1259379); note: nearly all actives have a fitted effect of over 25% in size; note: potency is the fitted concentration of half-maximal effect
Method in brief: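 MDA-kb2 human breast carcinoma cells (stable MMTV-luciferase, AR/GR responsive) were seeded 3,000 cells/well, pre-incubated 5 hr at 37C without CO2, then given 3.0uM nilutamide and compounds at 15 concentrations for 16 hr. Viability was read by CellTiter-Fluor fluorescence.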

[8] = qHTS assay to identify small molecule agonists of the estrogen receptor beta (ER-beta) signaling pathway - cell viability counter screen (AID 1259380); note: nearly all actives have a fitted effect of over 30% in size; note: potency is the fitted concentration of half-maximal effect
Method in brief: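 ER-beta-UAS-bla HEK293T cells in medium with 2% charcoal-stripped FBS were preincubated 6 hr at 37C, dosed with compound in DMSO for 16 hr, then after the bla read, CellTiter-Glo was added for 30 min at room temperature; luminescence recorded.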

[9] = qHTS assay to identify small molecule antagonists of the estrogen receptor beta (ER-beta) signaling pathway - cell viability counter screen (AID 1259382); note: nearly all actives have a fitted effect of over 55% in size; note: potency is the fitted concentration of half-maximal effect
Method in brief: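 ER-beta-UAS-bla HEK293T cells (2,000/well, 2% charcoal-stripped FBS) were pre-incubated 6 hr at 37C, then given compound plus 1nM final 17-beta-estradiol for 16 hr. Viability was read in the same wells by CellTiter-Glo luminescence after 30 min at room temperature.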

[10] = target: Estrogen receptor (Homo sapiens) (UniProt P03372); experiment: qHTS assay to identify small molecule agonists of the estrogen receptor alpha (ER-alpha) signaling pathway in the presence of an antagonist (AID 1259383; calls by dose curve; note: top concentration of the series differs between compounds; nearly all actives have a fitted effect of over 15% in size)
Sequence of Estrogen receptor (Homo sapiens) (P03372 whole entry, looked up): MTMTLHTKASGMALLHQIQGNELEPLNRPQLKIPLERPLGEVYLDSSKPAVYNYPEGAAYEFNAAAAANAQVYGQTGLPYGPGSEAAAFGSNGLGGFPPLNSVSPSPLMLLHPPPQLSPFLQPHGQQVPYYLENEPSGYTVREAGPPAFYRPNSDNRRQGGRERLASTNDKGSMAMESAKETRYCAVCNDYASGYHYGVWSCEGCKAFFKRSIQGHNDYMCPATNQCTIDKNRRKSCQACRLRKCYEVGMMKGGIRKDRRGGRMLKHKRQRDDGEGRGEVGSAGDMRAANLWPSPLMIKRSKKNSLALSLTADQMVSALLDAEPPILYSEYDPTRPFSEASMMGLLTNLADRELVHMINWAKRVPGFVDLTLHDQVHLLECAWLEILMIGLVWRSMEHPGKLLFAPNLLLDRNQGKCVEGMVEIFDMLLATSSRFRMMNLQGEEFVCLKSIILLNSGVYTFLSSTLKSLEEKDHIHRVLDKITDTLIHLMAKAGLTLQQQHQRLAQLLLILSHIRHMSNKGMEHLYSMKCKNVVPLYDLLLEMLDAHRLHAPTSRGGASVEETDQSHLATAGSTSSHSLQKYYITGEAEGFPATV
Method in brief: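 VM7Luc4E2 cells (endogenous full-length ER-alpha, 4×ERE-luciferase) were precultured 5 days in phenol red-free medium with 10% charcoal-stripped FBS, given 10.0nM ICI-182,780 (final), then treated with compounds at 15 concentrations for 22hr at 37C; luminescence read with ONE-Glo.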

[11] = qHTS assay to identify small molecule agonists or antagonists of the thyroid stimulating hormone receptor (TSHR) signaling pathway - wild type cell line counter screen (AID 1259384; calls by dose curve)
Method in brief: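 Wild-type Hek293 cells, 800/well, 18 h at 37C, then compound with Ro20-1724 for 30 min RT. cAMP by HTRF (cAMP-d2/anti-cAMP cryptate), 1 h RT, fluorescence read. 15 concentrations, triplicates.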

[12] = target: Thyrotropin receptor (Homo sapiens) (UniProt P16473); experiment: qHTS assay to identify small molecule antagonists of the thyroid stimulating hormone receptor (TSHR) signaling pathway (AID 1259385; calls by dose curve; note: nearly all actives have a fitted effect of over 20% in size; note: potency is the fitted concentration of half-maximal effect)
Sequence of Thyrotropin receptor (Homo sapiens) (P16473 whole entry, looked up): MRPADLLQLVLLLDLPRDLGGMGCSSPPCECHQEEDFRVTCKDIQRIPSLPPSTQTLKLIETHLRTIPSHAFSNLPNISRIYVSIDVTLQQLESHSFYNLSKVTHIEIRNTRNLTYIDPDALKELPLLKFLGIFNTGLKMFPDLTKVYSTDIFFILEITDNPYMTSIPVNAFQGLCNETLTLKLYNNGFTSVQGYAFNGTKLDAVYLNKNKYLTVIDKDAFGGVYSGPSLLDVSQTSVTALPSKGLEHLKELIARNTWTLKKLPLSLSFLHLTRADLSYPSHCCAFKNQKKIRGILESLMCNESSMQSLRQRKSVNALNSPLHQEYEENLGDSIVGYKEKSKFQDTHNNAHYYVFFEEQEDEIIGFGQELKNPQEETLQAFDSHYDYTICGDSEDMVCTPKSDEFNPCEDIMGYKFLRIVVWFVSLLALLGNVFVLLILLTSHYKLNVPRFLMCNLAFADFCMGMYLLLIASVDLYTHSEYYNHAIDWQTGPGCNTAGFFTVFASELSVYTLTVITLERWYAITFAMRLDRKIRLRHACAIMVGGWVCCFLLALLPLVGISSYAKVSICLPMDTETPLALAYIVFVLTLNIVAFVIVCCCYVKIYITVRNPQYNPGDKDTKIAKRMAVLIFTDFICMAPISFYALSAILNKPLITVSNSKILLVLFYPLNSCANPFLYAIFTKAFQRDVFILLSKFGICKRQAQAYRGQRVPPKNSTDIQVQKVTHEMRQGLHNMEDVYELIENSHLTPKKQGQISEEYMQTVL
Method in brief: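 TSHR-HEK293 cells (800/well) plated 18 h, then compounds with Ro20-1724 and TSH at 1.5 ng/mL final, 30 min at room temperature. cAMP quantified by HTRF (cAMP-d2/anti-cAMP-cryptate, 1 h); 15 concentrations in triplicate.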

[13] = qHTS assay to identify small molecule agonists of the estrogen receptor alpha (ER-alpha) signaling pathway in the presence of an antagonist - cell viability counter screen (AID 1259386); note: nearly all actives have a fitted effect of over 30% in size; note: potency is the fitted concentration of half-maximal effect
Method in brief: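 VM7Luc4E2 cells (endogenous full-length ER-alpha, 4×ERE-luciferase) were held 5 days in phenol red-free medium with 10% charcoal-stripped FBS, plated, then given 10.0nM ICI-182,780 and compounds at 15 concentrations for 22hr at 37C; viability read by CellTiter-Fluor fluorescence.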

[14] = target: Estrogen receptor (Homo sapiens) (UniProt P03372); experiment: qHTS assay to identify small molecule antagonists of the estrogen receptor alpha (ER-alpha) signaling pathway using the BG1 cell line in the presence of 0.1 nM 17-beta-estradiol (AID 1259244); note: nearly all actives have a fitted effect of over 50% in size
Method in brief: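 VM7Luc4E2 cells (endogenous full-length ER-alpha, stable 4xERE-luciferase) were grown 5 days in phenol red-free medium with charcoal-stripped FBS, then exposed 22 h at 37C to compounds plus 0.1 nM (final) 17beta-estradiol; ONE-Glo luminescence read-out.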

[15] = qHTS assay to identify small molecule HDAC inhibitors - cell viability counter screen (AID 1259365); note: series mostly up to about 92 µM; nearly all actives have a fitted effect of over 50% in size
Method in brief: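 Measured quantity is CellTiter-Glo luminescence from wild-type HCT-116 cells after compound incubation of 2hr at 37C, 5% CO2; reagent developed 30min at room temperature.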

[16] = target: Androgen receptor (Homo sapiens) (UniProt P10275); experiment: qHTS assay to identify small molecule agonists of the androgen receptor (AR) signaling pathway in the presence of an antagonist (AID 1259381; calls by dose curve; note: nearly all actives have a fitted effect of over 15% in size)
Sequence of Androgen receptor (Homo sapiens) (P10275 whole entry, looked up): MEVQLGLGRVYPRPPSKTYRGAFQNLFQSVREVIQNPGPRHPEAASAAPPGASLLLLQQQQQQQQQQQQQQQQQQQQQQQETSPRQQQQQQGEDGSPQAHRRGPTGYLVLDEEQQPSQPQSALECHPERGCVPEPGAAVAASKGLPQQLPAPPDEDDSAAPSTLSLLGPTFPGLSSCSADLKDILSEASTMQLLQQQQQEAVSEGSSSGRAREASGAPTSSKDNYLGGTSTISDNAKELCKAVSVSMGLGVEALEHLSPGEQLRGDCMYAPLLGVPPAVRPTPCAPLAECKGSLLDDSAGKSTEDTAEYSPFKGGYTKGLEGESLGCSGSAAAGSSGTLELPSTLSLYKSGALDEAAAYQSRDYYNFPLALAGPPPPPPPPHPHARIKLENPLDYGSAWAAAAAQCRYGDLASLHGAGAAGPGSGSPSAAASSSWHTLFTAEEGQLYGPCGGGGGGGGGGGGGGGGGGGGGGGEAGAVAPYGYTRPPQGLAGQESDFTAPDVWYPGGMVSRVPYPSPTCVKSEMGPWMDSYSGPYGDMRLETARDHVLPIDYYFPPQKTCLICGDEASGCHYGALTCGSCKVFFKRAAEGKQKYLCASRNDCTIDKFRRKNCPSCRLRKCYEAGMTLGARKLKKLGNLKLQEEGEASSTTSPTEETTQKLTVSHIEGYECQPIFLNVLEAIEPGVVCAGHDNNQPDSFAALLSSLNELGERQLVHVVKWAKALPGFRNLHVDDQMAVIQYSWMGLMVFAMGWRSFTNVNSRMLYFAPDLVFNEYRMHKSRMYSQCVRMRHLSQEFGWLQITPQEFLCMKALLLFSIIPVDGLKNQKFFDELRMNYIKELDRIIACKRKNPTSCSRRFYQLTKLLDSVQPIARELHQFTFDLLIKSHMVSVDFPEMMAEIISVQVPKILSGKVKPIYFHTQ
Method in brief: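 MDA-kb2 human breast carcinoma cells carrying an MMTV-luciferase reporter (AR- and GR-responsive) were treated with compounds at 15 concentrations plus 3.0uM final nilutamide for 16hr at 37C without CO2; luminescence was read after ONE-Glo addition.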

[17] = target: Androgen receptor (Homo sapiens) (UniProt P10275); experiment: qHTS assay to identify small molecule antagonists of the androgen receptor (AR) signaling pathway using the MDA cell line in the presence of 0.5 nM R1881 (AID 1259243); note: nearly all actives have a fitted effect of over 50% in size; note: potency is the fitted concentration of half-maximal effect
Method in brief: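 MDA-kb2 human breast carcinoma cells carrying an MMTV-luciferase reporter (AR- and GR-responsive) were plated, rested 5 hr at 37C, dosed with compounds, then stimulated with 0.5 nM R1881 (final) for 16 hr; luminescence was read after ONE-Glo.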

[18] = target: Estrogen receptor beta (Homo sapiens) (UniProt Q92731); experiment: qHTS assay to identify small molecule agonists of the estrogen receptor beta (ER-beta) signaling pathway (AID 1259377; active = well fitted activation curve with a large enough effect in the signal ratio in the repeat runs, not every such curve was filed as active; the % refers to the signal ratio)
Sequence of Estrogen receptor beta (Homo sapiens) (Q92731 whole entry, looked up): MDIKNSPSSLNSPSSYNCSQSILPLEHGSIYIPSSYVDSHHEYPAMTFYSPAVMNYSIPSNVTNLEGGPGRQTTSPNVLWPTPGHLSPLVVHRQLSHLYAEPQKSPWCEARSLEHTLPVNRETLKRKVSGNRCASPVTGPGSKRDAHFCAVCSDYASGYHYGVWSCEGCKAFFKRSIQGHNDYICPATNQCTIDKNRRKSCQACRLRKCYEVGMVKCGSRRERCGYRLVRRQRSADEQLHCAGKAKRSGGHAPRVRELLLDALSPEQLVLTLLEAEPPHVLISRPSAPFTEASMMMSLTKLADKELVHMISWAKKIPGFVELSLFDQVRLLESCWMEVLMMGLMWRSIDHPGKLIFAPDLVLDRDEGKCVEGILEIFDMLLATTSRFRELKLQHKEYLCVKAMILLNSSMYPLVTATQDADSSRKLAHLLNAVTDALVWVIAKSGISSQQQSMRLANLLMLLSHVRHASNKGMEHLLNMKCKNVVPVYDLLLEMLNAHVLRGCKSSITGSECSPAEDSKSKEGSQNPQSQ
Method in brief: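 Reporter cells (HEK293T, ER-beta-UAS-bla) receive compounds or DMSO after a 6 hr pre-incubation. They then incubate 16 hr at 37C/5% CO2, and fluorescence from LiveBLAzer B/G substrate is measured after 2 hours at room temperature.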

[19] = target: Estrogen receptor beta (Homo sapiens) (UniProt Q92731); experiment: qHTS assay to identify small molecule antagonists of the estrogen receptor beta (ER-beta) signaling pathway (AID 1259378; active = well fitted inhibition curve with a large enough effect in the signal ratio in the repeat runs, not every such curve was filed as active; the % refers to the signal ratio)
Method in brief: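 ER-beta-UAS-bla HEK293T cells in 2% charcoal-stripped FBS medium treated with compound plus 1nM final 17-beta-estradiol for 16 hr at 37C. Beta-lactamase reporter read by FRET substrate fluorescence after 2 hours at room temperature.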

[20] = qHTS assay to identify small molecule phospholipidosis (PLD) inducers (AID 1259344; active = well fitted curve in the direction sought with a large enough effect; an effect the other way counts as inactive or inconclusive; note: potency is the fitted concentration of half-maximal effect)
Method in brief: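 HepG2 cells, 900/well, treated with compound plus LipidTOX Red for 24 h at 37 C; amiodarone positive and DMSO negative controls. Fixed with paraformaldehyde/Hoechst, then high-content imaging scored LipidTOX pit count and integrated intensity per well and per cell.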

Measured: Potency

CCCCCCCCCCCc1ccccc1
not listed: [14] | [15] | [16] | [17] | [18] | [19] | [20]
inactive: all other assays above

CNCCCN1c2ccccc2CCc2ccccc21
inactive: [14] | [2] | [15] | [5] | [16] | [10] | [11] | [13]
active: [6] 5.96 µM | [8] 23.7 µM | [9] 23.7 µM | [12] 29.8 µM

CCCCCCc1ccc(-c2ccc(C#N)cc2)cc1
inactive: [1] | [2] | [3] | [4] | [5] | [6] | [7] | [9] | [11] | [12] | [13]

O=[N+]([O-])c1ccc(NCCO)c(OCCO)c1
active: [3] 24.4 µM | [4] 30.7 µM | [7] 54.5 µM | [13] 27.3 µM
not listed: [1] | [10] | [14] | [20]
inactive: all other assays above

CC(C)=CCC/C(C)=C/CC/C(C)=C/CO
active: [6] 43.3 µM
not listed: [8] | [10] | [14] | [15] | [16] | [17] | [19] | [20]
inactive: all other assays above

O=C1[C@H]2CCCC[C@H]2C(=O)N1CCCCN1CCN(c2nsc3ccccc23)CC1
active: [20] 14.1 µM | [3] 15 µM | [6] 23.7 µM | [13] 29.8 µM
inactive: [2] | [15] | [5] | [18] | [9] | [10] | [11] | [12]

COc1ccc(S(=O)(=O)N2C(=O)[C@@](c3ccccc3OC)(N3C[C@H](O)C[C@H]3C(=O)N(C)C)c3cc(Cl)ccc32)c(OC)c1
active: [17] 54.5 µM | [3] 8.63 µM | [4] 9.69 µM | [6] 15.4 µM | [7] 54.5 µM | [13] 27.3 µM
inactive: [2] | [15] | [5] | [16] | [9] | [10] | [11] | [12]

CCN(CC)CCNc1ccc(CNC=O)c2sc3ccc(OC)cc3c(=O)c12
active: [8] 8.63 µM | [9] 8.63 µM | [13] 13.7 µM
inactive: [2] | [15] | [3] | [4] | [5] | [10]

O=C(OCCCCCCOC(=O)c1ccccc1)c1ccccc1
inactive: [1] | [2] | [3] | [7] | [8] | [9] | [10] | [11] | [12] | [13]
active: [6] 27.3 µM
